From PubChem BioAssay (NCATS)
Several values for one entry are separate records, joined by “and”; a condition that tells them apart may be missing. Equal entries are not always repeated. Results filed as inconclusive are left out. Where a call stands in place of a potency, no number is given. Activity calls are given as the source filed them. Calls come from the whole dose curve; as a rule, active = well fitted inhibition curve with a large enough effect; inconclusive = small, poorly fitted or top-dose-only effect; inactive = flat fitted curve, though single readings scatter. *1 amine or outer side, *2 acyl side, *3 side chain or, on linkers, in order; H or OH if unused. Where a SMILES comes first, the peptide text is derived from it. Bridges are numbered along the chain shown (N, C = ends). [ ]: non-standard residue; d: D form. The star is where a group is joined. ξ: configuration not given here. X10 = NC1=NCCC(C(N[*:1])C(=O)[*:2])N1; ΔAla(3-NHCONH2) = NC(=O)NC=C(N)C(=O)O; ξβ3hOrn = NCCCC(N)CC(=O)*; Dap = NC[CH](N)C(=O)O
Potency is the fitted concentration of half-maximal effect.

Experiment: Primary qHTS for inhibitors of nuclear receptor binding SET domain protein 2 (NSD2) in an isogenic RCH-ACV NSD2 p.E1099K mutant (9B) (AID 1645876); note: nearly all actives have a fitted effect of over 70% in size
Conditions: RCH-ACV (leukaemia line) NSD2 E1099K (9B) viability, CellTiter-Glo, 72 h; series mostly up to 44.9 µM
With `CC(C)(C)C(O)/C=C/c1ccc2c(c1)OCO2` (stereo not drawn) the Potency was “inactive”. In the case of `CC(C)NCCCC1(C(N)=O)c2ccccc2-c2ccccc21`, the Potency was “inactive”. In the case of `Cc1ccc(/C=N/n2c(-c3ccccc3)csc2=S)cc1`, the Potency was “inactive”. For `CC(=O)N[C@@H](CCC(N)=O)C(=O)O`, the Potency was “inactive”. With `CCOC(=O)c1cc(=O)c2c(OCC(COc3cccc4oc(C(=O)OCC)cc(=O)c34)OC(=O)[C@@H](N)CCCCN)cccc2o1` the Potency was “inactive”. With `CCn1ccc(NS(=O)(=O)c2ccc(N)cc2)nc1=O` the Potency was “inactive”. In the case of `O=C(O)[C@H](O)[C@@H](O)[C@H](O[C@@H]1O[C@H](CO)[C@H](O)[C@H](O)[C@H]1O)[C@H](O)CO`, the Potency was “inactive”. For `CC(=O)OCC(=O)[C@@]1(O)CCC2C3CCC4=CC(=O)CC[C@]4(C)C3[C@@H](O)C[C@@]21C` (stereo partly drawn), the Potency was “inactive”. With `O=C(CS(=O)Cc1ccco1)NC/C=C\COc1cc(CN2CCCCC2)ccn1` (stereo not drawn) the Potency was “inactive”. In the case of `CC(=O)[C@@]1(O)CC[C@H]2[C@@H]3C[C@H](C)C4=CC(=O)CC[C@]4(C)[C@H]3CC[C@@]21C`, the Potency was 23.7 µM (active). In the case of `CN1C(=O)CC(C)(c2ccccc2)C1=O` (stereo not drawn), the Potency was “inactive”. In the case of `N#Cc1cc(NC(=O)C(=O)O)c(Cl)c(NC(=O)C(=O)O)c1`, the Potency was “inactive”. With `CCO[C@H](Cc1ccc(OCCc2ccc(OS(C)(=O)=O)cc2)cc1)C(=O)O` the Potency was “inactive”. With `CCOC(=O)c1ccc(NC(=O)CN2CCCCC2)cc1` the Potency was “inactive”. With `Cc1ccccc1N1CCN(CCc2nnc3n2CCCC3)CC1` the Potency was “inactive”. For `CC(C)(C)NCC(O)COc1ccccc1OCC1CCCO1` (stereo not drawn), the Potency was “inactive”. For `CC(=O)Oc1ccc(C2(c3ccc(OC(C)=O)cc3)Oc3ccccc3NC2=O)cc1`, the Potency was 8.17 µM (active). For `Brc1ccc([C@H]2CN3CCSC3=N2)cc1`, the Potency was “inactive”. With `O=C(O)[C@@H](O)[C@H](O)[C@H](O)[C@@H](O)C(=O)O` the Potency was “inactive”. With `C/C(=C1\CCOC(=O)S1)N(C=O)Cc1cnc(C)nc1N` the Potency was “inactive”. In the case of `CC(C)(C)CC(=O)OCC(=O)[C@@]1(O)CC[C@H]2[C@@H]3CCC4=CC(=O)C=C[C@]4(C)[C@H]3[C@@H](O)C[C@@]21C`, the Potency was 21.1 µM (active). For `CCN(CC)CC(=O)Nc1c(C)cccc1C(=O)OC`, the Potency was “inactive”. In the case of `O=[N+]([O-])c1cncn1CCN1CCOCC1`, the Potency was “inactive”. In the case of `O=C1[C@@H]2[C@H]3CC[C@H](C3)[C@@H]2C(=O)N1CCCCN1CCN(c2ncccn2)CC1`, the Potency was “inactive”. For `N#C/C(=C1/SC[C@@H](c2ccc(Cl)cc2Cl)S1)n1ccnc1`, the Potency was 13.3 µM (active). In the case of `CC(C)Cc1ccc(C(C)C(=O)OCc2ccccn2)cc1` (stereo not drawn), the Potency was “inactive”. With `CCCC(=O)OCOC(=O)C1=C(C)NC(C)=C(C(=O)OC)C1c1cccc(Cl)c1Cl` (stereo not drawn) the Potency was “inactive”. For `O=C(O)C(=O)Nc1cccc(-c2nn[nH]n2)c1`, the Potency was “inactive”. For `CN1C(CSCC(F)(F)F)Nc2cc(Cl)c(S(N)(=O)=O)cc2S1(=O)=O` (stereo not drawn), the Potency was “inactive”. In the case of `CCCCCC[C@@H](CCC)C(=O)O`, the Potency was “inactive”. In the case of `CC(=O)Nc1c(I)c(NC(C)=O)c(I)c(C(=O)O)c1I`, the Potency was “inactive”. With `O=C(OCC(COC(=O)c1cccnc1)(COC(=O)c1cccnc1)COC(=O)c1cccnc1)c1cccnc1` the Potency was “inactive”. In the case of `CCC1=C[C@@H]2CN(C1)Cc1c([nH]c3ccccc13)[C@@](C(=O)OC)(c1cc3c(cc1OC)N(C)[C@H]1[C@@](O)(C(=O)OC)[C@H](OC(C)=O)[C@]4(CC)C=CCN5CC[C@]31[C@@H]54)C2`, the Potency was 2.1 nM (active) and 162 nM (active). In the case of `CCCCCOc1ccccc1/C(=C\SC)n1ccnc1`, the Potency was 13.3 µM (active). For `O=C(Nc1ccc(Cl)cc1)Nc1ccc(Cl)c(Cl)c1`, the Potency was 6.68 µM (active). In the case of `CC(C(O)c1ccccc1)N(C)CCOC(c1ccccc1)c1ccccc1` (stereo not drawn), the Potency was 16.3 µM (active). With `C/C(=N\O)[C@@H](C)NCC(C)(C)CN[C@H](C)/C(C)=N/O` the Potency was “inactive”. In the case of `NCCCC(N)CC(=O)NCC1NC(=O)C(CO)NC(=O)C(N)CNC(=O)C(C2CCN=C(N)N2)NC(=O)C(=CNC(N)=O)NC1=O` (stereo not drawn) (H-[Dap]S[Dap](ξβ3hOrn)[ΔAla(3-NHCONH2)][X10]; lactam 1-C; configuration not given here), the outcome was “inactive [at 0.588 µM]”.
